# Measured values: PubChem BioAssay (NCATS)
# “And” between values parts separate entries of the source, which are not always exact repeats. Identical values can stand only once. Results filed as inconclusive are left out. Where a call stands in place of a potency, no number is given. The source made the active and inactive calls. Unless noted, calls come from the whole dose curve; as a rule, active = well fitted curve in the direction sought with a large enough effect; inconclusive = small, poorly fitted or top-dose-only effect, or another doubt; inactive = no such curve, though single readings can be large; an effect the other way counts as inactive or inconclusive.
# What was measured:
# [1] = molecular target: Alpha-galactosidase A (Homo sapiens) (UniProt P06280); test: Counterscreen for Glucocerebrosidase Inhibitors: qHTS Assay for Human alpha-Galactosidase at pH 4.5 (AID 992)
# Alpha-galactosidase A (Homo sapiens), sequence (P06280 whole entry, looked up): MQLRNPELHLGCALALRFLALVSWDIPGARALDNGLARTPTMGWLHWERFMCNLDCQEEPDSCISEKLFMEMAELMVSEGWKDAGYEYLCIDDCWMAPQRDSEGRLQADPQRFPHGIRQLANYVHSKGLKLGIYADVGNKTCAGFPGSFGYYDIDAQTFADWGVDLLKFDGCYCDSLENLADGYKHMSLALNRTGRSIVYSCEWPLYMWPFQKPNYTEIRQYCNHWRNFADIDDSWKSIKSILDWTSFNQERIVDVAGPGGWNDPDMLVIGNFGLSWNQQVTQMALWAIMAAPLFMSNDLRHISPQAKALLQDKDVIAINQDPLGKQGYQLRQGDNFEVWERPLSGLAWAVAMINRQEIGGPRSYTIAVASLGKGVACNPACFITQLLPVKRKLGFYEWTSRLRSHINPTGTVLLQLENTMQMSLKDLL
# In short: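 Quantitative HTS: compounds tested from 0.7 nM up to 77 uM against 2 nM enzyme with 80 uM 4-MU alpha-D-galactopyranoside. The 20 min room-temperature reaction is stopped with 1M NaOH/1M glycine, pH 10.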
# [2] = Validation of Assay for Modulators of Lamin A Splicing (AID 1459; active = well fitted curve in the direction sought with a large enough effect in the signal ratio; the % refers to the signal ratio;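 note: cells exposed to compound for two days before reading; ratio rise marks activators and ratio drop marks inhibitors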)
# In short: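 Dual-reporter HeLa S3 line (lamin A-EGFP minigene, DsRed2) treated with compounds 48 hrs, 0.5% DMSO final. Endpoint: EGFP/DsRed2 total intensity ratio from laser-scanning microplate cytometry.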
# [3] = qHTS Assay for Lipid Storage Modulators (AID 1519; calls by dose curve; note: potency is the fitted concentration of half-maximal effect); conditions: Drosophila S3 cells, BODIPY lipid droplet/cell ratio, laser cytometry, cells loaded with oleic acid; for activity change, negative = inhibition: at 57.5 µM (top of the series)
# In short: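 Cells seeded at 5,000 per well were treated with compounds over a concentration series and loaded with oleic acid (400 uM, as added). Lipid droplet fluorescence (488 nm excitation, 500-530 nm channel) was read by laser-scanning cytometry and normalized to 20 uM Triacsin C.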
# [4] = molecular target: Alpha-galactosidase (Coffea arabica) (UniProt Q42656); test: Counterscreen for Glucocerebrosidase Inhibitors: qHTS Assay for Coffee Bean alpha-Galactosidase at pH 5.9 (AID 998)
# Alpha-galactosidase (Coffea arabica), sequence (Q42656 whole entry, looked up): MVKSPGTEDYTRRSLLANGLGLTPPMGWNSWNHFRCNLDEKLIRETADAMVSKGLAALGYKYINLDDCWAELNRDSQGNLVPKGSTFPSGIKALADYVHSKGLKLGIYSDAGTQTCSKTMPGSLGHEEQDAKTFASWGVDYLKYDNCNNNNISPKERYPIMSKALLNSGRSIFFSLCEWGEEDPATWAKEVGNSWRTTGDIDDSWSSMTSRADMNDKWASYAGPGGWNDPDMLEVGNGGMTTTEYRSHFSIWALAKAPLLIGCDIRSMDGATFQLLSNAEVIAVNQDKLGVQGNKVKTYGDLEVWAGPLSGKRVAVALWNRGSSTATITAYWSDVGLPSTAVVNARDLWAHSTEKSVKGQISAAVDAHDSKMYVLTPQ
# In short: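 Green coffee bean enzyme (2 nM) with 4-methylumbelliferyl alpha-D-galactopyranoside (80 uM) in 50 mM citric acid, 0.005% Tween-20, pH 5.9, 20 min at room temperature; compounds 0.7 nM–77 uM. Stopped at pH 10, fluorescence Ex365/Em440; Hill-fit AC50.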
# [5] = Cell Viability - LYMP2-025 (AID 976)
# In short: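 In qHTS format, LYMP2-025 lymphoblastoid cells in complete culture medium received compound for 24 hr; ATP-based CellTiter-Glo signal gave viability, with AC50 derived by Hill equation.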
# [6] = Cell Viability - LYMP2-002 (AID 977);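 note: compound exposure lasted 24 h at 37 °C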
# In short: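 Human lymphoblastoid LYMP2-002 cells, 2500 per well, exposed to compounds for 24 h at 37 C in complete medium; viability read as intracellular ATP by CellTiter-Glo luminescence, AC50 from Hill fits.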
# [7] = Cell Viability - LYMP2-006 (AID 978); note: nearly all actives have a fitted effect of over 60% in size
# In short: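 In this cytotoxicity screen, the human lymphoblastoid line grew in complete medium with test compounds for 24 hr at 37 C. Cellular ATP served as the viability signal.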
# [8] = Cell Viability - LYMP2-007 (AID 979);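 note: cells exposed to compound for 24 h before reading; nearly all actives have a fitted effect of over 60% in size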
# In short: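 Acute toxicity is scored as a concentration-dependent fall in intracellular ATP in human lymphoblastoid cells treated 24 hr at 37 C, measured by luciferase luminescence; Hill-equation modelling yields AC50.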
# [9] = Cell Viability - LYMP2-008 (AID 980); note: nearly all actives have a fitted effect of over 60% in size
# In short: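 Acute cytotoxicity is scored as concentration-dependent loss of cellular ATP in a human lymphoblastoid line after 24 hr treatment at 37 C. ATP is quantified by luciferase luminescence.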
# [10] = Cell Viability - LYMP2-010 (AID 981); note: nearly all actives have a fitted effect of over 55% in size
# In short: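 Acute toxicity is scored as a concentration-dependent loss of cellular ATP in human lymphoblastoid cells after 24 hr compound exposure in complete medium. Tetraoctylammonium bromide is the positive control.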
# [11] = Cell Viability - LYMP2-012 (AID 982);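 note: cellular ATP by luciferase luminescence where a drop means cytotoxicity; cells exposed to compound for one day before reading; nearly all actives have a fitted effect of over 55% in size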
# [12] = Cell Viability - LYMP2-014 (AID 983); note: nearly all actives have a fitted effect of over 50% in size
# In short: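 Decrease in intracellular ATP after 24 hr treatment at 37 C, measured by luciferase luminescence, indicated cytotoxicity. Concentration-response data were fitted with the standard Hill equation to give AC50.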
# [13] = Cell Viability - LYMP2-016 (AID 984); note: nearly all actives have a fitted effect of over 55% in size
# In short: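 Concentration-dependent ATP depletion measured in LYMP2-016 lymphoblastoid cells, 24 h, 37 C; luciferase-based luminescent detection; Hill-equation AC50.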
# [14] = Cell Viability - LYMP2-018 (AID 985);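 note: compound exposure lasted 24 hr at 37 °C; nearly all actives have a fitted effect of over 50% in size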
# In short: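 Acute cytotoxicity is scored as a concentration-dependent drop in intracellular ATP after 24 hr exposure of the lymphoblastoid line in complete culture medium, measured by luciferase luminescence. Potency is expressed as AC50 from Hill modelling.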
# [15] = Cell Viability - LYMP2-020 (AID 986); note: nearly all actives have a fitted effect of over 55% in size
# In short: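 Acute cytotoxicity in a human lymphoblastoid line is scored as a concentration-dependent fall in cellular ATP after 24 hr at 37 C in complete medium. The positive control is tetraoctylammonium bromide, and potency is given as Hill-fit AC50.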
# [16] = Cell Viability - LYMP2-022 (AID 987); note: nearly all actives have a fitted effect of over 55% in size
# In short: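 Acute toxicity in a human lymphoblastoid line is scored as decreased intracellular ATP after 24 hr compound treatment at 37 C. ATP is measured by CellTiter-Glo luminescence; curves are fitted with the Hill equation to give AC50.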
# [17] = Cell Viability - LYMP2-024 (AID 988); note: nearly all actives have a fitted effect of over 60% in size
# In short: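 Acute toxicity is measured as concentration-dependent loss of intracellular ATP in a human lymphoblastoid line treated 24 hours at 37 C. Luciferase luminescence quantifies ATP; AC50 values come from standard Hill-equation modelling.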
# [18] = Cell Viability - LYMP2-026 (AID 989); note: nearly all actives have a fitted effect of over 50% in size
# In short: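 Concentration-dependent loss of intracellular ATP in human lymphoblastoid cells after 24 hr at 37 C, quantified by luciferase luminescence. AC50 derived from standard Hill equation.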
# [19] = Cell Viability - LYMP1-002 - Assay at 24 hr (AID 993)
# In short: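 qHTS, LYMP1-002 lymphoblastoid, 24 h cpd, 37 C, CellTiter-Glo ATP luminescence; AC50 via Hill eq.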
# [20] = Cell Viability - LYMP1-002 - Assay at 40 hr (AID 994); note: nearly all actives have a fitted effect of over 60% in size
# In short: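 Viability in the human lymphoblastoid line was measured as intracellular ATP via CellTiter-Glo after 40 hr compound exposure. Tetraoctylammonium bromide served as positive control.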
# [21] = measured here: cell count channel max response
# [22] = measured here: lipid channel max response
structure (smiles),measurement,setting,value
NCCc1c[nH]c2ccccc12,outcome,[1],inactive
same,outcome,[2],inactive
same,"activity change, negative = inhibition",[3],5.62% (inactive)
same,max response,[3]; [21],8.58%
same,max response,[3]; [22],17.6%
C#CC1(O)CCC2C3CCC4=CC(=O)CCC4(C)C3CCC21C (configuration not stated),"activity change, negative = inhibition",[3],2.45% (inactive)
same,max response,[3]; [21],10.4%
same,max response,[3]; [22],15.6%
COC(=O)[C@@H](N)CCCN=C(N)N[N+](=O)[O-],"activity change, negative = inhibition",[3],-4.08% (inactive)
same,max response,[3]; [21],-4.51%
same,max response,[3]; [22],-8.77%
CNCCc1c[nH]c2ccc(O)cc12,outcome,[1],inactive
same,outcome,[2],inactive
same,"activity change, negative = inhibition",[3],1.79% (inactive) and 0.655% (inactive)
same,max response,[3]; [21],5.25% and 4.7%
same,max response,[3]; [22],5.9% and 3.87%
CC[C@@]1(O)C(=O)OCc2c1cc1n(c2=O)Cc2cc3ccccc3nc2-1,outcome,[1],inactive
same,outcome,[4],inactive
same,"activity change, negative = inhibition",[3],-4.36% (inactive)
same,max response,[3]; [21],13.2%
same,max response,[3]; [22],8.88%
CCCCCCCCCCCCCCCC[N+](C)(C)C,Potency,[3],11.2 µM (active)
same,max response,[3]; [21],-15.3%
same,max response,[3]; [22],-89.4%
Cc1cc(O)ccc1Cl,Potency,[5],inactive
same,Potency,[6],inactive
same,Potency,[7],inactive
same,Potency,[8],inactive
same,Potency,[9],inactive
same,Potency,[10],inactive
same,Potency,[11],inactive
same,Potency,[12],inactive
same,Potency,[13],inactive
same,Potency,[14],inactive
same,Potency,[15],inactive
same,Potency,[16],inactive
same,Potency,[17],inactive
same,Potency,[18],inactive
same,Potency,[19],inactive
same,Potency,[20],inactive
same,"activity change, negative = inhibition",[3],8.09% (inactive)
same,max response,[3]; [21],-7.09%
same,max response,[3]; [22],5.53%
CCCN1CCO[C@@H]2c3cc(O)ccc3OC[C@H]21,outcome,[1],inactive
same,outcome,[2],inactive
O=C(O)COc1ccccc1,Potency,[5],inactive
same,Potency,[6],inactive
same,Potency,[7],inactive
same,Potency,[8],inactive
same,Potency,[9],inactive
same,Potency,[10],inactive
same,Potency,[11],inactive
same,Potency,[12],inactive
same,Potency,[13],inactive
same,Potency,[14],inactive
same,Potency,[15],inactive
same,Potency,[16],inactive
same,Potency,[17],inactive
same,Potency,[18],inactive
same,Potency,[19],inactive
same,Potency,[20],inactive
CC(C)Oc1cccnc1N(C)C1CCN(Cc2ccccc2)CC1,outcome,[1],inactive
same,outcome,[2],inactive
CN(C)[C@@H]1C(=O)C(C(N)=O)=C(O)[C@@]2(O)C(=O)C3=C(O)c4c(O)cccc4[C@@](C)(O)[C@H]3[C@H](O)[C@@H]12,Potency,[5],inactive
same,Potency,[6],inactive
same,Potency,[7],inactive
same,Potency,[8],inactive
same,Potency,[9],inactive
same,Potency,[10],inactive
same,Potency,[11],inactive
same,Potency,[12],inactive
same,Potency,[13],inactive
same,Potency,[14],inactive
same,Potency,[15],inactive
same,Potency,[16],inactive
same,Potency,[17],inactive
same,Potency,[18],inactive
same,Potency,[19],inactive
same,Potency,[20],inactive
CCCN1CCC[C@H](c2cccc(O)c2)C1,outcome,[1],inactive
same,outcome,[2],inactive
CCC(=O)OC1CCC2C3CCC4=CC(=O)CC[C@@]4(C)C3CC[C@]12C (some centres not stated),"activity change, negative = inhibition",[3],11.4% (inactive)
same,max response,[3]; [21],4.67%
same,max response,[3]; [22],18.5%
Clc1cnc(Oc2ccc(Oc3ncc(Cl)cc3Cl)cc2)c(Cl)c1,outcome,[1],inactive
same,outcome,[2],inactive
O=C1CCCN1CC#CCN1CCCC1,outcome,[1],inactive
same,outcome,[2],inactive
same,"activity change, negative = inhibition",[3],5.07% (inactive) and 8.93% (inactive) and 0.711% (inactive)
same,max response,[3]; [21],5.66% and 4.2% and 20.8%
same,max response,[3]; [22],13% and 25.8% and 21.1%
C#CCOC(=O)C1=CCCN(C)C1,outcome,[1],inactive
same,outcome,[4],inactive
same,outcome,[2],inactive
same,"activity change, negative = inhibition",[3],6% (inactive)
same,max response,[3]; [21],13.4%
same,max response,[3]; [22],20.6%
c1ccc(CCCN2CCN(CCOC(c3ccccc3)c3ccccc3)CC2)cc1,outcome,[1],inactive
CNCCc1ccc(O)c(O)c1,outcome,[1],inactive
C1CCC(NC2CCCCC2)CC1,Potency,[5],inactive
same,Potency,[6],inactive
same,Potency,[7],inactive
same,Potency,[8],inactive
same,Potency,[9],inactive
same,Potency,[10],inactive
same,Potency,[11],inactive
same,Potency,[12],inactive
same,Potency,[13],inactive
same,Potency,[14],inactive
same,Potency,[15],inactive
same,Potency,[16],inactive
same,Potency,[17],inactive
same,Potency,[18],inactive
same,Potency,[19],inactive
same,Potency,[20],inactive
CCCCCCCCc1ccc(O)cc1,Potency,[5],inactive
same,Potency,[6],inactive
same,Potency,[7],inactive
same,Potency,[8],inactive
same,Potency,[9],inactive
same,Potency,[10],inactive
same,Potency,[11],inactive
same,Potency,[12],inactive
same,Potency,[13],inactive
same,Potency,[14],inactive
same,Potency,[15],inactive
same,Potency,[16],inactive
same,Potency,[17],inactive
same,Potency,[18],inactive
same,Potency,[19],inactive
same,Potency,[20],inactive
CCOP(=O)(NC(C)C)Oc1ccc(SC)c(C)c1 (configuration not stated),Potency,[5],inactive
same,Potency,[6],inactive
same,Potency,[7],inactive
same,Potency,[8],inactive
same,Potency,[9],inactive
same,Potency,[10],inactive
same,Potency,[11],inactive
same,Potency,[12],inactive
same,Potency,[13],inactive
same,Potency,[14],inactive
same,Potency,[15],inactive
same,Potency,[16],inactive
same,Potency,[17],inactive
same,Potency,[18],inactive
same,Potency,[19],inactive
same,Potency,[20],inactive
